From the emibetuzumab library of Makowski et al. (2022)
Some of the results follow. No count for the full screen is at hand.

B1: VH:VL chains; a variant is named by its letters at X, in order (parent)
chain 1: QVQLVQSGAEVKKPGASVKVSCKASGYTFTDYXMHWVRQAPGQGLEWMGXVNPNXXXTTYNQKFEGRVTMTTDTSTSTAYMELRSLRSDDTAVYYCARXNXLDXWGQGTTVTVSS
chain 2: DIQMTQSPSSLSASVGDRVTITCSVSSSVSSIYLHWYQQKPGKAPKLLIYSTSNLASGVPSRFSGSGSGTDFTLTISSLQPEDFATYYCQVYSGYPLTFGGGTKVEIK

Variants of: B1
Assay: yeast display scFab, FACS + sequencing
Settings: with MET
Summary of the method: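 A yeast surface library of scFab variants carrying heavy-chain CDR mutations went through two magnetic enrichment rounds on Protein A beads coated with HGFR-Fc, then FACS. For sorting, cells were labelled for 3 h at room temperature with 1 nM HGFR-Fc and anti-Myc in PBSB containing 1% milk, and the top 50% of antigen-positive cells were gated. Input and round-3 sorted populations were deep sequenced in two replicates. A sequence was called an antigen binder if it appeared in both antigen-positive samples and a non-binder if it appeared only in the input.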

| Variant | antigen binding call |
| --- | --- |
| ARRGSDVA | no binding |
| YTRGADGA | no binding |
| YRTEGAVA | binds |
| YRRGGAAA | binds |
| DREEGAVA | no binding |
| YRRGSAVA | binds |
| YRRGAAAA | binds |
| YETGAAAA | no binding |
| DETGGDWF | no binding |
| VEEEGDWV | no binding |
| VTGTGDWF | no binding |
| YRRGGAVA | binds |
| YREKAAWA | no binding |
| YRRGAAWA | binds |
| YRRGSAWA | binds |
| YTRGADWA | no binding |
| YRRGGAWA | binds |
| DEGGDDAA | no binding |
| VKGRADSA | no binding |
| VEKTGVGA | no binding |
| YRAESAAA | binds |
| YAAKTAAA | no binding |

| Variant | antigen binding call |
| --- | --- |
| YRAKGAAA | binds |
| YRAGTAAA | binds |
| YEAGTAVA | no binding |
| DRAGDAAA | no binding |
| YRAGSAAA | binds |
| VAEGGYAV | no binding |
| VTAEDFGV | no binding |
| AARADAVA | no binding |
| DGGKNDLA | no binding |
| DKGRGSSA | no binding |
| VKEKGSLF | binds |
| VEGRGDVF | no binding |
| YAGRGDWF | no binding |
| VKGRGSVF | binds |
| YKGRGSWF | binds |
| VTGRGDVF | no binding |
| VKEKGYLV | no binding |
| VKGRGDSF | no binding |
| VKGRGSSF | binds |
| YGGRGSWV | no binding |
| VKEKGDSA | no binding |
| VTTRADVV | no binding |

| Variant | antigen binding call |
| --- | --- |
| YTGGADAV | no binding |
| VKGRGSLF | binds |
| YKGRGALF | binds |
| DGARGALF | no binding |
| VKGRASGF | no binding |
| YKGRGSLF | binds |
| YKARSALF | binds |
| DAGGADWA | no binding |
| SARTDFWF chain 1 K19N | no binding |
| ATKTAFVS chain 1 M34I | no binding |
| SEAGDAVV | no binding |
| VTTRADVY | no binding |
| FKGEGAGV | no binding |
| FRGESAGS | binds |
| FRGESAGV | binds |
| DAKENDVF | no binding |
| VEGTSDLS | no binding |
| YRTGGSGA | binds |
| FARKGSGA | no binding |
| YRKGGSGA | binds |
| YTKRSSGA | no binding |
| YRRKGSGA | binds |

| Variant | antigen binding call |
| --- | --- |
| YRKGSSGA | binds |
| YTTGGDGA | no binding |
| YAKADSGA | no binding |
| VKTGGAGA | no binding |
| YKTGGSGA | binds |
| DATGGSGA | no binding |
| YRGKASWD | binds |
| YRGRSSWD | binds |
| DAGTGSWD | no binding |
| YRGRDSWD | binds |
| VTTKSSSA | no binding |
| ATATADWA | no binding |
| DKRKGVAF | no binding |
| VETEGSSV | no binding |
| VRAGDSSV | binds |
| VRTEDDWV | no binding |
| VKGRASSV | no binding |
| VTEEGSSV | no binding |
| VTGTASSV | no binding |
| VRRKSSSV | binds |
| VRAGDDGV | no binding |
| VRTEDFGV | no binding |

| Variant | antigen binding call |
| --- | --- |
| VRAEGSSV | binds |
| VRTEDSSV | binds |
| VEAGDSWV | no binding |
| VETEGDGV | no binding |
| ATGANAGD | no binding |
| AETGASLS | no binding |
| DTKAADWV | no binding |
| DREGGVSD | no binding |
| SGRGNALD | no binding |
| DATGGALD | no binding |
| SRRRGALD | binds |
| SAREGALD | no binding |
| DRRRGALD | binds |
| VTATADWA | no binding |
| VKGRADWD | no binding |
| SEEEGAGD | no binding |
| VAGTGDGV | no binding |
| YRGKDALA | binds |
